Reference: PubChem BioAssay
Results filed as inconclusive are left out. Calls of active or inactive are those of the source.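 How the source made its calls, unless noted: active means viability loss from added drug above about 55%, and viability with drug at most 40%, in both replicates (limit read from the data, passing the limit was not always enough); inconclusive means both conditions met in only one replicate; inactive means neither replicate meets both conditions.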

Tests used:
[1] = molecular target: Pantothenate synthetase (Mycobacterium tuberculosis (strain ATCC 25618 / H37Rv)) (UniProt P9WIL5); assay: Coupled enzyme confirmation of inhibitors against recombinant Mtb PanC (AID 375; call rule not given here;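 further: 0% = full reaction with vehicle and 100% = no enzyme background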); details: coupled enzyme assay; at 10 µM, stronger effect = higher value
Pantothenate synthetase (Mycobacterium tuberculosis (strain ATCC 25618 / H37Rv)), sequence (P9WIL5 whole entry, looked up): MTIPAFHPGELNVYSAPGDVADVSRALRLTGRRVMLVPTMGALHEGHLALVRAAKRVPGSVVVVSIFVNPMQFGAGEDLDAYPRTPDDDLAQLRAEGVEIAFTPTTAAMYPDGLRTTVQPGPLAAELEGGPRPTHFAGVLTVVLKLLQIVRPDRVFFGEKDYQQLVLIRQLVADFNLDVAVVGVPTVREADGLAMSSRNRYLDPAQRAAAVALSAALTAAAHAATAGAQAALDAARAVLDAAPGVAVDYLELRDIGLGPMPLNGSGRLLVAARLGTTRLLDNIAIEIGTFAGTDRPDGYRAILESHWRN

[2] = reduced viability of SK-BR-3 breast cancer cells – cell-based, 24 h, human, pilot screen (AID 572;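 active means viability at or below 10% of carrier control in both of two separate runs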;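 further: compound exposure lasted between 18 and 24 h rather than exactly 24 h; 100% = carrier-treated control wells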); details: SK-BR-3 viability, CellTiter-Glo luminescence, at 10 µM, stronger effect = lower value
[3] = MRP1 drug-resistance reversers in H69AR cells – cell-based, doxorubicin co-treatment, pilot screen (AID 601); details: CellTiter-Glo, 72 h, at 10 µM; for differential viability (reversal): stronger effect = higher value
[4] = yeast transport mutant growth inhibition pilot in 384-well plates, post-Golgi transport modulator project (AID 636; in the data active means inhibition above about 31%); details: absorbance 615 nm, about 18 h, stronger effect = higher value
[5] = growth suppression of yeast trafficking mutant, preliminary HTS, modulators of trafficking downstream of Golgi apparatus project, 1536-format plate, OD 615 nm (AID 637; in the data active means inhibition above about 30%); details: yeast transport mutant growth, absorbance 615 nm, 18 h; stronger effect = higher value
[6] = HUVEC growth inhibition – cell-based, human, primary screen (AID 575;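 active means viability at or below 30% in both replicate assays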;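 further: 100% = median of untreated cell wells with 0.1% DMSO on each plate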); details: HUVEC proliferation, CellTiter-Glo luminescence, 72 h; at 10 µM; stronger effect = lower value
[7] = S. cerevisiae growth inhibition in permissive medium (OD615), pilot counter-assay for S. cerevisiae lifespan shortening project, permissive growth control (AID 705;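 active means growth inhibition above 25% in both replicates, a cutoff set 3 SD above the mean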); details: OD615, 24 h, at 10 µM, stronger effect = higher value
[8] = S. cerevisiae growth inhibition in restrictive medium, OD615, pilot screen, restrictive growth control, yeast lifespan reduction project (AID 706;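 active means growth inhibition above a set limit, 3 SD over mean compound inhibition, in both replicates, cut at about 43% in these data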;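 further: modified DeaD lifespan yeast strain shifted to restrictive glucose medium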); details: OD615, 48 h, at 10 µM, stronger effect = higher value
[9] = doxorubicin toxicity protection in MRP-1 cells – H69AR cells, CellTiter-Glo, duplicate, MRP-1 activator project, pilot screen (AID 807;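 active means viability increase at or above a cutoff of the median across tested compounds plus 3 SD, cut at about 8.5% in these data, passing the limit was not always enough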;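 further: compound pretreatment 18-22 h then 72 h combined with doxorubicin; 0% = doxorubicin alone and 100% = vehicle without doxorubicin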); details: H69AR viability with doxorubicin, CellTiter-Glo luminescence; at 10 µM; stronger effect = higher value
[10] = viability of HCT116 without oncogenic beta-catenin – human colon tumor cells, pilot screen (AID 823;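 active means cell viability at or below a set limit in both duplicate runs, the limit being the all-compound median minus 4 SD, cut at about 23% in these data, passing the limit was not always enough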;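 further: 0% = wells killed by 20 µM Hyamine and 100% = untreated DMSO cell wells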); details: HCT116 beta-catenin knockout viability, CellTiter-Glo, 60 h; at 10 µM; stronger effect = lower value
[11] = viability of PTEN-null HCT116 cells – cell-based, HCT116 clonal line, CellTiter-Glo, pilot screen (AID 824;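 active means viability at or below 27.92% in each of two runs, the all-compound median minus 4 SD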;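 further: 0% = 20 µM Hyamine control and 100% = vehicle cell control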); details: HCT116 PTEN-deleted viability, 60 h, at 10 µM, stronger effect = lower value
[12] = RAM pathway blockade in budding yeast – dse1pr::URA3 reporter, 5-FOA selection, pilot screen (AID 869;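 active means inhibition over a set limit, the all-compound mean plus 3 SD, in both replicate runs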;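 further: 0% = DMSO wells with no growth and 100% = 10 µM 1-NA-PP1 with full growth; RAM network block rescues cells from 5-FOA so hits raise OD615 growth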); details: S. cerevisiae dse1pr::URA3 5-FOA growth, OD615, 2 d, at 10 µM, stronger effect = higher value
[13] = H69AR cell proliferation blockers – human, duplicate replicates, primary screen (AID 580;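 active means viability at or under a set limit in both replicates, limit being median viability minus 3 SD, cut at about 48% in these data, passing the limit was not always enough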;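 further: 100% = mean luminescence of untreated wells and 0% = no signal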); details: H69AR lung tumor cells viability, ATP luminescence, 72 h; at 10 µM; stronger effect = lower value
[14] = H69AR cells + 2 uM doxorubicin, measured here: viability with 2 uM doxorubicin, stronger effect = lower value
[15] = H69AR cells, compound alone cytotoxicity

Row | SMILES | inhibition [1] | viability [2] | differential viability (reversal) ([3]; H69AR cells + 2 uM doxorubicin) | viability [3, 14] [%] | viability [3, 15] [%] | inhibition [4] | inhibition [5] | viability [6] | growth inhibition [7] | growth inhibition [8] | viability increase [9] | viability [10] | viability [11] | inhibition [12] | viability [13]
1 | Cc1cccc(C2=NCC(=O)N(CC(=O)NCc3ccco3)c3sc4c(c32)CCCC4)c1 | 8% (inactive) | 102% (inactive) | -28.5% (inactive) | 84.4 | 55.9 | -6.49% (inactive) | 4.6% (inactive) |  |  |  |  |  |  |  | 
2 | O=c1[nH]c2ccccc2n1C1CCN(CCCC(c2ccc(F)cc2)c2ccc(F)cc2)CC1 | 5% (inactive) |  | -0.46% (inactive) | 1.62 | 1.16 |  |  | 2.55% (active) |  |  |  |  |  |  | 
3 | O=C1c2ccccc2C(=O)N1Cc1nc2ccccc2c(=O)n1-c1ccc(Br)cn1 |  |  |  |  |  |  |  |  | -8.78% (inactive) | -3.02% (inactive) | 0.3% (inactive) | 98.4% (inactive) | 99.3% (inactive) | 1.44% (inactive) | 
4 | CN1C[C@H](CNC(=O)OCc2ccccc2)C[C@@H]2c3cccc4c3c(cn4C)C[C@H]21 | 4% (inactive) |  | 1.09% (inactive) | 65.2 | 66.3 |  |  | 2.42% (active) |  |  |  |  |  |  | 66.3% (inactive)
5 | CN1CC[C@@]23CCCC[C@@H]2[C@@H]1Cc1ccc(O)cc13 | 1% (inactive) | 88% (inactive) | 7.79% (inactive) | 88 | 95.8 | -3.12% (inactive) | -0.33% (inactive) | 79.4% (inactive) |  |  |  |  |  |  | 95.8% (inactive)
6 | C#CCN(C)C(C)Cc1ccccc1 (stereo not given) | 5% (inactive) | 115% (inactive) | -5.18% (inactive) | 104 | 99.3 | -0.26% (inactive) | 2.33% (inactive) | 88.3% (inactive) |  |  |  |  |  |  | 99.3% (inactive)
7 | C[C@]12CCC(=O)C=C1CC[C@@H]1[C@@H]2CC[C@]2(C)C(=O)CC[C@@H]12 | 0% (inactive) | 79% (inactive) | -1.5% (inactive) | 86.8 | 85.3 | -3.38% (inactive) | -0.83% (inactive) | 76.8% (inactive) |  |  |  |  |  |  | 85.3% (inactive)
8 | Cc1ccnc(-n2c(-c3ccco3)nc3ccccc3c2=O)c1 | 0% (inactive) | 105% (inactive) | 10.2% (inactive) | 89.6 | 99.8 | -2.47% (inactive) | 1.15% (inactive) | 107% (inactive) |  |  |  |  |  |  | 99.8% (inactive)
9 | CN1CCN(C(=O)COc2ccc(-c3nc4ccccc4s3)cc2)CC1 |  |  |  |  |  |  |  |  | -5.45% (inactive) | 10.8% (inactive) | -4.38% (inactive) | 66.1% (inactive) |  | 2.09% (inactive) | 
10 | CC(NC(C)(C)C)C(=O)c1cccc(Cl)c1 (stereo not given) | 0% (inactive) | 87% (inactive) | 4.02% (inactive) | 95.5 | 99.5 | -1.17% (inactive) | 1.67% (inactive) | 74.8% (inactive) |  |  |  |  |  |  | 99.5% (inactive)
11 | CCOC(=O)c1c(N)n(Cc2ccco2)c2nc3ccccc3nc12 |  |  |  |  |  |  |  |  | -1.25% (inactive) | 0.175% (inactive) | -6.16% (inactive) | 83.3% (inactive) | 74% (inactive) | 1.18% (inactive) | 
12 | CC[N+]1(C)CCCC(OC(=O)C(O)(c2ccccc2)c2ccccc2)C1 (stereo not given) | 0% (inactive) | 81% (inactive) | 11.1% (inactive) | 89.6 | 101 | -5.71% (inactive) | -3.67% (inactive) | 76.8% (inactive) |  |  |  |  |  |  | 101% (inactive)
13 | CCCNS(=O)(=O)c1ccc(OCC(=O)N2CCN(Cc3ccccc3)CC2)cc1 | 0% (inactive) | 111% (inactive) | 0.375% (inactive) | 88.2 | 88.6 | -5.07% (inactive) | 5.97% (inactive) | 86.6% (inactive) |  |  |  |  |  |  | 88.6% (inactive)
14 | CN(C)CCN=Cc1c(O)n(-c2cccc3ccccc23)c(=O)[nH]c1=O | 6% (inactive) |  | 11.9% (inactive) | 92.8 | 105 | -5.87% (inactive) | 1.9% (inactive) | 103% (inactive) |  |  |  |  |  |  | 105% (inactive)
15 | CC1=NOC2(C)Nc3ncnn3C(c3ccccc3)C12 (stereo not given) | 0% (inactive) | 118% (inactive) | -3.04% (inactive) | 97.5 | 94.5 | -6.03% (inactive) | 7.9% (inactive) | 93% (inactive) |  |  |  |  |  |  | 94.5% (inactive)
16 | Clc1ccc(COC(Cn2ccnc2)c2ccc(Cl)cc2Cl)cc1 (stereo not given) | 2% (inactive) | 123% (inactive) | -9.47% (inactive) | 48 | 38.5 |  |  | 73.4% (inactive) |  |  |  |  |  |  | 
17 | COc1ccccc1CN1CCN(C(=O)Cc2ccccc2)CC1 | 1% (inactive) | 97% (inactive) | 3.51% (inactive) | 96.1 | 99.6 | -4.8% (inactive) | -4.36% (inactive) | 101% (inactive) |  |  |  |  |  |  | 99.6% (inactive)
